Measurements published in PubChem BioAssay AID624167 (Sanford-Burnham Center for Chemical Genomics, 2012).

Assay: Peg3 promoter luciferase inhibitors, potency, dose response, cell-based, HeLa, CREF/GAPDH counter-screen panel (AID 624167)
Conditions: CREF/GAPDH counter-screens; run 2, dose range 1, at 100 µM (top of the series)

**Q.** For `O=C(CCl)N1c2ccccc2Sc2ccc3ccccc3c21`, which inhibition is on record?
**A.** 100%

**Q.** For `CC(/C=C/c1ccccc1)=N/NC(=O)c1cc([N+](=O)[O-])cc([N+](=O)[O-])c1`, which inhibition is on record?
**A.** 12.6%

**Q.** For `Cc1nc(C)c(C(=O)N/N=C/c2cc(Br)ccc2O)s1`, which inhibition is on record?
**A.** 6.13%

**Q.** Which inhibition does the source give for `COc1ccc(-n2c(O)c(/C=N/Nc3nc(C)cc(C)n3)c3ccccc3c2=O)cc1OC` here?
**A.** -21.1%

**Q.** For `C=C1CC2(OC1=O)c1ccccc1CCc1ccccc12`, which inhibition is on record?
**A.** 99.7%

**Q.** Which inhibition does the source give for `CCC(=O)NC(c1ccc(C)cc1)c1ccc2cccnc2c1O` (stereo not drawn) here?
**A.** 53.6%

**Q.** With `COc1ccc(-n2cc(-c3ccccc3)c3c(N4CCOCC4)ncnc32)cc1` as the molecule, how does the inhibition read?
**A.** 91.3%

**Q.** With `CCCC(=O)NC(c1ccc(N(C)C)cc1)c1ccc2cccnc2c1O` (stereo not drawn) as the molecule, how does the inhibition read?
**A.** 27.1%

**Q.** Which inhibition does the source give for `O=C(N/N=C\c1c(O)ccc2ccccc12)c1ccc(Cn2cccn2)o1` here?
**A.** 34.2%

**Q.** Which inhibition does the source give for `CN1CCC2(CC1)N=C(c1ccc(F)cc1)C(=S)N2C(=O)c1ccc(C(C)(C)C)cc1` here?
**A.** 97.8%

**Q.** For `COC1CC(C)C(OC)c2cc(O)cc(c2O)NC(=O)C(C)=CC=CC(C)C(OC(N)=O)C(C)=CC(C)C1OC` (stereo not drawn), which inhibition is on record?
**A.** 84.8%

**Q.** For `COc1ccc(C(NC(=O)C(C)C)c2ccc3cccnc3c2O)cc1` (stereo not drawn), which inhibition is on record?
**A.** 40.9%

**Q.** Which inhibition does the source give for `COC(=O)C1C=CC(OC2OC(COC(C)=O)C(OC(C)=O)C(OC(C)=O)C2OC(C)=O)n2c(=O)n(-c3ccccc3)c(=O)n21` (stereo not drawn) here?
**A.** 84.2%

**Q.** For `CCCn1nc(C(=O)Nc2nc(-c3ccccn3)cs2)c2ccccc2c1=O`, which inhibition is on record?
**A.** 37.9%

**Q.** With `CCCCC(=O)NC(c1ccccc1)c1ccc2cccnc2c1O` (stereo not drawn) as the molecule, how does the inhibition read?
**A.** 45.2%

**Q.** With `CC1CC(C)C(=O)C(C(CC2CC(=O)NC(=O)C2)OC(=O)CC(=O)c2ccccc2)C1` (stereo not drawn) as the molecule, how does the inhibition read?
**A.** 90.5%

**Q.** For `COc1ccc(C(NC(C)=O)c2ccc3cccnc3c2O)c(OC)c1` (stereo not drawn), which inhibition is on record?
**A.** 0.125%

**Q.** With `O=[N+]([O-])c1nn(-c2ccc3c(c2)OCCO3)n(O)c1=Nc1ccc(Cl)cc1` as the molecule, how does the inhibition read?
**A.** 80.8%

**Q.** With `CC(C)CC1C(=O)N(Cc2cn(Cc3ccco3)nn2)CCS(=O)(=O)N1Cc1ccc(-c2ccc(F)cc2)cc1` (stereo not drawn) as the molecule, how does the inhibition read?
**A.** 54.7%

**Q.** With `O=C(Nc1ccccc1)c1nc[nH]c1C(=O)NCCCCCCNC(=O)c1[nH]cnc1C(=O)Nc1ccccc1` as the molecule, how does the inhibition read?
**A.** 83%

**Q.** With `O=C(N/N=C/c1ccc(Cl)c([N+](=O)[O-])c1)c1cc(-c2ccc3c4c(cccc24)CC3)n[nH]1` as the molecule, how does the inhibition read?
**A.** 98.4%

**Q.** Which inhibition does the source give for `CC(=O)c1ccc(-c2cnc3c(NC=O)cc(-c4ccccc4Oc4ccccc4)cn23)cc1` here?
**A.** 40%

**Q.** With `COc1cccc2c1C(=O)c1c(O)c3c(c(O)c1C2=O)CC(O)(C(C)=NNC(=O)c1ccc(Cl)c(Cl)c1)CC3OC1CC(N)C(O)C(C)O1` (stereo not drawn) as the molecule, how does the inhibition read?
**A.** 99.4%

**Q.** With `CCc1ccc(/C=C2\SC(=S)N(CCCC(=O)Nc3cc(C)on3)C2=O)cc1` as the molecule, how does the inhibition read?
**A.** 84.8%

**Q.** With `CCCCC(=O)NC(c1ccccc1OC)c1ccc2cccnc2c1O` (stereo not drawn) as the molecule, how does the inhibition read?
**A.** 50.9%

**Q.** With `Cc1ccc(NC(=S)NC(=O)c2ccc(F)cc2)cc1S(=O)(=O)Nc1ccccc1Cl` as the molecule, how does the inhibition read?
**A.** 55.6%

**Q.** Which inhibition does the source give for `CCc1ccn2cc(-c3ccc4c(c3)OCO4)nc2c1` here?
**A.** 97.5%

**Q.** With `CCOc1cccc(/C=N/NC(=S)Nc2cc(S(=O)(=O)N3CCOCC3)ccc2N2CCOCC2)c1O` as the molecule, how does the inhibition read?
**A.** -7.85%

**Q.** For `COc1ccc(NC(=O)c2cc(-c3ccccn3)nc3ccccc23)cc1S(=O)(=O)N(C)C`, which inhibition is on record?
**A.** 60.4%

**Q.** With `CC(C)CCCCCCCCCCCCC(=O)NCC(=O)NC1C(O)C(O)C(Nc2ncnc3nc[nH]c23)OC1C(O)CO` (stereo not drawn) as the molecule, how does the inhibition read?
**A.** 98.2%

**Q.** Which inhibition does the source give for `CN1OC[C@@H]2CN(S(=O)(=O)c3cccc(C(F)(F)F)c3)[C@H](c3ccc(-c4cc5ccccc5o4)cc3)C[C@@H]21` here?
**A.** 70.9%

**Q.** With `O=C(Nc1ccc(Cc2ccncc2)cc1)c1ccc([N+](=O)[O-])o1` as the molecule, how does the inhibition read?
**A.** 95.3%

**Q.** With `O=C(c1ccco1)N1CCN(C(c2ccccc2Cl)c2nnnn2Cc2cccs2)CC1` (stereo not drawn) as the molecule, how does the inhibition read?
**A.** 72.3%
